Experimental data from PubChem BioAssay AID686940 (The Scripps Research Institute Molecular Screening Center, 2013).
Among all 370,000 compounds or so, about 2,600 (0.7%) were called active.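 Rule for the calls: active = inhibition above a per-plate cutoff, mean inhibition of test wells between control levels plus 3 SD (cut at about 38% in these data); inactive = the rest.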 This excerpt belongs to a sample that is enriched for actives.

What follows are compounds tested against COUP transcription factor 2 (Homo sapiens) (UniProt P24468) (assay: NR2F2 transcriptional activity inhibitors, primary screen, cell-based, luciferase reporter, HEK293T, luminescence (AID 686940;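 note: cells cotransfected with COUP-TFII expression vector driving the NGFI-A reporter; 0% = median of COUP-TF2 test wells and 100% = reporter-only cells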)). Settings: HEK293T NGFI-A luciferase reporter, at 8.6 µM, stronger effect = higher value.
COUP transcription factor 2 (Homo sapiens), sequence (P24468 whole entry, looked up): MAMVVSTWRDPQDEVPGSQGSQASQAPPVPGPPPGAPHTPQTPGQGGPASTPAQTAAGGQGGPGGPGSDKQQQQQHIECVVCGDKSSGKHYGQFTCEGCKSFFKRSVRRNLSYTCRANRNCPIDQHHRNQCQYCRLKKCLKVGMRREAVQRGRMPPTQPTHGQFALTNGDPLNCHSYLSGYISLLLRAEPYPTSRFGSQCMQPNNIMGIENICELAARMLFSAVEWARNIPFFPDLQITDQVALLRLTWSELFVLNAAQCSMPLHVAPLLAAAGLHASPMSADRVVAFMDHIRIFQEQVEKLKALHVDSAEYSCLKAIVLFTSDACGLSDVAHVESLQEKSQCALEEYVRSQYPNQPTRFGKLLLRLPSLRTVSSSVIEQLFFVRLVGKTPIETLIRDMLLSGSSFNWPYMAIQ
In the case of `COc1ccnc(C(=O)N2CCC(Oc3cccnc3)CC2)c1`, the inhibition is reported as -26.8% (inactive). With `COc1ccc(CC(N)c2csc(NC(=O)Nc3ccc(C(C)C)cc3)n2)cc1` (stereo not given) the inhibition was 15.8% (inactive). For `OC[C@@H]1CN(Cc2ccncc2)C[C@H](n2cnc3c(N4CCN(c5ccccc5)CC4)ncnc32)O1`, the inhibition was 65.7% (active). `O=C(Nc1ccc(S(=O)(=O)NCC2CCCO2)cc1)c1ccc(F)cc1` (stereo not given) was tested, and the inhibition was 45.5% (active). In the case of `Cc1ccccc1CN1CCCCC(NC(=O)c2cccc(C#N)c2)C1=O` (stereo not given), the inhibition is reported as -2.68% (inactive). With `CN1OC[C@@H]2CN(S(=O)(=O)c3cccc(C(F)(F)F)c3)[C@H](c3ccc(-c4cc5ccccc5o4)cc3)C[C@@H]21` the inhibition was 44.1% (active). `CCOC(=O)N1CCN(C(=O)C2CCN(c3ncnc4c3sc3cccc(F)c34)CC2)CC1` was tested, and the inhibition was 46.1% (active). In the case of `c1ccc(-c2cnc(CN3CCN(c4ccccc4)CC3)o2)cc1`, the inhibition is reported as -25.5% (inactive). `COc1ccc(NC(=O)CCCN2C(=O)C(c3ccccc3)Oc3cccnc32)cc1` (stereo not given) was tested, and the inhibition was -1.91% (inactive). With `CCOC(=O)[C@]12CCCC=C1N(Cc1ccc(OC)cc1)C(=O)[C@@H]2CC(=O)N1CCOCC1` the inhibition was 11.8% (inactive). With `Cn1ccc(=NC=C(C#N)C#N)c2ccccc21` the inhibition was -6.63% (inactive). For `CCCOc1ccc(Cc2c(Cl)nc(SC)nc2NC)cc1`, the inhibition was 46.9% (active). `O=C(CCl)NC1CCCCN(Cc2cccc(C(F)(F)F)c2)C1=O` (stereo not given) was tested, and the inhibition was 4.87% (inactive). With `CCC(=O)OCCCN1C(=O)CCC12CCC(c1ccccc1)CC2` (stereo not given) the inhibition was -6.04% (inactive). In the case of `CC(C)(C)c1ccc(Oc2ccc(N)cc2)cc1`, the inhibition is reported as 100% (active). For `O=C(Nc1nc2ccc(Cl)cc2s1)c1cc(-c2ccc(Cl)cc2)nc2ccccc12`, the inhibition was -23.3% (inactive). For `COc1ccc(CCNC(=O)CSc2nc3c([nH]2)c(=O)n(C)c(=O)n3C)cc1`, the inhibition was -4.66% (inactive). For `CC(CCN1CCC(C(O)(c2ccccc2)c2ccccc2)CC1)Oc1ccc(Cl)cc1` (stereo not given), the inhibition was 3.23% (inactive). With `O=C(Nc1cc(Cl)cc(Cl)c1)OCCN1CCCC12CCC(c1ccccc1)CC2` (stereo not given) the inhibition was 2% (inactive). `CN1CCN(c2ccc(NC(=O)c3ccc4c(c3)OCCO4)cc2Cl)CC1` was tested, and the inhibition was -69.1% (inactive). `COC1=C[C@H](C(=O)NCCNC(C)=O)[C@H](C)[C@@H](c2ccccc2)CC1=O` was tested, and the inhibition was 12% (inactive). With `Cc1nc(CNS(=O)(=O)c2ccc(Oc3ccccc3)cc2)cs1` the inhibition was 50.2% (active). For `COC(=O)C1CN(Cc2cn(Cc3ccc(F)cc3)nn2)CCS(=O)(=O)N1Cc1ccc(Cl)cc1` (stereo not given), the inhibition was 7.03% (inactive). In the case of `Cc1cc(C)cc(NC(=O)N2CCC(N(C)CCC(C)C)CC2)c1`, the inhibition is reported as 1.48% (inactive). For `CCN(CC)S(=O)(=O)c1ccc(N(C)CCc2ccc(OC)c(OC)c2)nc1`, the inhibition was -0.82% (inactive). In the case of `COc1ccc(/C=C2\CC3(OC(C)=O)CCCN2C3)cc1` (stereo not given), the inhibition is reported as -13.1% (inactive). In the case of `COc1cccc2c1C(=O)c1c(O)c3c(c(O)c1C2=O)CC(O)(C(C)=NNC(=O)c1ccc(Cl)c(Cl)c1)CC3OC1CC(N)C(O)C(C)O1` (stereo not given), the inhibition is reported as 52.1% (active). With `O=C(CSc1nc2ccccc2nc1N1CCCCC1)N1CCN(S(=O)(=O)c2cccc([N+](=O)[O-])c2)CC1` the inhibition was -2.12% (inactive). With `CCOc1ccc(-n2c(SCC(=O)Nc3cc(C)c(NC(=O)c4ccccc4)cc3OC)nnc2-c2cccs2)cc1` the inhibition was 27.9% (inactive). In the case of `COc1ccc(S(=O)(=O)N2CCCC(C(=O)N3CCN(C)CC3)C2)cc1C` (stereo not given), the inhibition is reported as -0.76% (inactive). `C#CCNC(=O)C[C@H]1C[C@@]2(C(=O)OC)C(=C[C@H](C(C)C)O[C@@H]2C2CC2)N(Cc2ccco2)C1=O` was tested, and the inhibition was -5.51% (inactive). `CCOC(=O)N1CCN(C(=O)C[C@H]2C[C@@]3(C(=O)OC)C(=C[C@H](C(C)(C)C)O[C@@H]3C)N(Cc3ccc(Cl)cc3Cl)C2=O)CC1` was tested, and the inhibition was -1.12% (inactive). For `COc1ccc(-n2c(SCC(=O)NC3CCCC3)nnc2-c2ccncc2)cc1`, the inhibition was 4.6% (inactive). In the case of `COc1ccc(S[C@]2(C(=O)N(C)C)CC(=O)N(c3ccc(OC)cc3)[C@@H]2c2ccc(OC)cc2)cc1`, the inhibition is reported as -1.97% (inactive). `CC(C)(C)NC(=O)C(c1cccnc1)N(C(=O)c1cnco1)c1ccc(C(C)(C)C)cc1` (stereo not given) was tested, and the inhibition was 36.4% (inactive). For `CCOC(=O)c1cccc(NC(=O)CN(C)S(=O)(=O)c2ccc(-c3cocn3)s2)c1`, the inhibition was -17.4% (inactive). `CC[C@@H](C)[C@H](NC(=O)CCc1c(C)c2cc3c4c(oc3c(C)c2oc1=O)CCCC4)C(=O)O` was tested, and the inhibition was 39.7% (active). With `CC(C)(C)OC(=O)NCc1cc(F)ccc1/C=C/S(=O)(=O)NCCc1ccccc1` the inhibition was 9.33% (inactive). For `COc1ccc(NC(=S)NCc2cccs2)c(OC)c1`, the inhibition was 6.7% (inactive). `CCCCNC(=O)C[C@H]1C[C@@]2(C(=O)OC)C(=C[C@H](COCc3ccccc3)O[C@@H]2C)N(Cc2ccc(Cl)cc2Cl)C1=O` was tested, and the inhibition was 1.56% (inactive). `COc1cccc(N(C)C(=O)[C@@H](C)[C@@H](O)c2ccc3ccccc3c2)c1` was tested, and the inhibition was -11.8% (inactive). In the case of `COc1cc(/C=C/C(=O)N2CCc3ccccc3C2)cc(OC)c1OC`, the inhibition is reported as -52.5% (inactive). In the case of `C/C(CCc1ccccc1)=N\NC(=O)c1ccc(CN2CCOCC2)cc1`, the inhibition is reported as -14.4% (inactive). In the case of `COc1ccccc1CNc1nc(Nc2ccccc2Cl)c2sccc2n1`, the inhibition is reported as 60.3% (active). For `Cc1ccc(-c2nnc(SCC(=O)Nc3ccc(Oc4ccccc4)cc3)n2Cc2ccco2)cc1`, the inhibition was 13.6% (inactive). With `O=C(NC1CCC1)c1ccc(C#Cc2cccc(F)c2)c[n+]1[O-]` the inhibition was 0.7% (inactive). `O=C1CC(c2ccc3c(c2)OCO3)N=C2N(CC3CC3)C/C(=C/c3ccccc3)N12` (stereo not given) was tested, and the inhibition was 20.7% (inactive). With `O=C(NC1CCC1)c1ccc(C#CC2CC2)cn1` the inhibition was -23.3% (inactive). For `Cc1ccc(-n2c(SCC(=O)Nc3cccc4ccccc34)nnc2-c2ccccn2)cc1`, the inhibition was 14.2% (inactive). For `Cc1ccc(NC(=O)Nc2cc(C)nn2-c2ccccc2)cc1`, the inhibition was -17.6% (inactive). With `O=C(c1ccncc1)N1CC[C@H]2[C@H](CCCN2Cc2ccc(F)cc2)C1` the inhibition was -20.6% (inactive). `COc1ccc(OC)c(NC(=O)c2cc(-c3cc(F)ccc3OCC3CCCO3)n[nH]2)c1` (stereo not given) was tested, and the inhibition was 87% (active). `Cc1ccc(CN2CCCCC(NC(=O)C3CCCCC3)C2=O)cc1` (stereo not given) was tested, and the inhibition was 2.64% (inactive). In the case of `C=C(C)C#CC(Cc1ccccc1)NCC1CC1` (stereo not given), the inhibition is reported as 7.7% (inactive). For `CCCCNC(=O)C[C@H]1C(=O)N(Cc2ccc(OC)cc2)C2=CCCC[C@@]21C(=O)OCC`, the inhibition was 7.45% (inactive).
